Reference: PubChem BioAssay (Tox21)
Results filed as inconclusive are left out. A number with no mark means an inactive call. Calls come from the whole dose curve.
% is set by controls: 0 for no effect and ±100 for the full control effect.

Assay: p53 small molecule agonists, cell-based qHTS assay with rat liver microsomes (AID 1963578)
Conditions: HCT-116 p53RE-bla, beta-lactamase ratio, 16 h; series mostly up to 66 µM; activation: at the top concentration
Excerpt: U.S. Tox21 Program National Center for Advancing Translational Sciences [NCATS] Division of Preclinical Innovation [DPI] U.S. Environmental Protection Agency [EPA] National Institutes of Environmental Health Sciences [NIEHS] National Toxicology Program [NTP] U.S. Food and Drug Administration [FDA] Tox21 Assay Overview: p53, a tumor suppressor protein, is activated following cellular insult, including DNA damage and other cellular stresses. The activation of p53 regulates cell fate by inducing DNA repair, cell cycle arrest, apoptosis, or cellular senescence. The activation of p53, therefore, is a good indicator of DNA damage and other cellular stresses. […] The activation of the reporter gene under culture conditions can be detected by fluorescence intensity. This cell line was used to screen the Tox21 10K compound library in the condition of presence of rat liver microsomes and to identify agonists that activate the p53 signaling pathway after in vitro metabolic activation (Ooka et al., Archive of Toxicology 96:1975-1987, 2022).
Tox21 Assay Protocol Summary: The p53RE-bla cells were dispensed at 4,000cells/3ul/well in 1536-well black-clear bottom plates. After the assay plates were incubated at 37 C, 5% CO2 incubator for 5 hours, 23 nL of compounds dissolved in DMSO, positive controls or DMSO only was transferred to the assay plate. Following compound addition, 3 uL of rat liver microsomes (Molecular Toxicology, Boone, NC) at final concentration of 0.5 mg/mL and 1uL of Beta-Nicotinamide adenine dinucleotide 2-phosphate (NADPH) at final concentration of 0.5 mg/mL were transferred to the assay plate. The plates were incubated at 37 C for 16 hours. 1 uL of LiveBLAzer detection mixture was added to each well and the plates were incubated at room temperature in the dark for 2 h.
In the case of `CCCCCc1ccco1`, the “activation” value is reported as -0.555% [at 30.3 µM]. For `CCN(CC)C(C)=O`, the “activation” value was -0.325%. In the case of `O=C1C=CCCC1`, the “activation” value is reported as -0.628%. For `Cn1cnc2ncnc(N)c21`, the “activation” value was -2.67% [at 30.3 µM]. In the case of `CO[Si](OC)(OC)OC`, the “activation” value is reported as -0.539%. In the case of `O=c1c(-c2ccccc2)c1-c1ccccc1`, the “activation” value is reported as -0.317% [at 30.3 µM]. In the case of `CCCCCCCCCCOC(C)=O`, the “activation” value is reported as 1.06%. For `CO[Si](C)(OC)c1ccccc1`, the “activation” value was -0.298%. In the case of `COc1cc(-c2nc(NC(=O)c3cc4cc(C)cc(C)c4n3CC(=O)O)sc2CCC2CCCCC2)c(OC)cc1Cl`, the “activation” value is reported as -7.11%. In the case of `C[C@H]1C[C@H]2[C@@H]3CCC4=CC(=O)C=C[C@]4(C)[C@@]3(F)[C@@H](O)C[C@]2(C)[C@@]1(O)C(=O)COP(=O)(O)O`, the “activation” value is reported as -0.345%. With `Cc1cc(SC2=C(O)C[C@@](CCc3ccc(N)cc3)(C(C)C)OC2=O)c(C(C)(C)C)cc1CO` the “activation” value was -2.04%. In the case of `CCC=O`, the “activation” value is reported as -1.23%. For `Nc1c(Cl)cc(Cl)cc1Cl`, the “activation” value was -0.502%. In the case of `CC1=C(/C=C/C(C)=C/C=C/C(C)=C\C(=O)O)C(C)(C)CCC1`, the “activation” value is reported as 0.446%. In the case of `Cn1c(=O)cc(Oc2ccc(F)cc2F)c2cnc(NCC(C)(C)O)nc21`, the “activation” value is reported as 1.46%. With `C[C@@H]1C[C@H]2[C@@H]3CCC4=CC(=O)C=C[C@]4(C)[C@@]3(F)[C@@H](O)C[C@]2(C)[C@@]1(O)C(=O)COP(=O)(O)O` the “activation” value was -0.697%. In the case of `CC1(C)OC[C@@H](COC(=O)CCc2ccc(OC[C@@H](O)CNCCNC(=O)N3CCOCC3)cc2)O1`, the “activation” value is reported as 0.15% [at 30.3 µM]. With `O=C(CCBr)N1CCN(C(=O)CCBr)CC1` the “activation” value was 1.49% [at 30.3 µM]. With `Nc1nnc(-c2cccc(Cl)c2Cl)c(N)n1` the “activation” value was -0.218% [at 30.3 µM]. With `OCC(CO)(CO)COCC(CO)(CO)CO` the “activation” value was -0.22%. With `CC(C)Cn1cnc2c(N)nc3ccccc3c21` the activation was -0.62% [at 13.6 µM]. With `CN=C(NC#N)Nc1ccc(C2=NNC(=O)CC2C)cc1` (stereo not given) the “activation” value was -1.89% [at 30.3 µM]. For `COc1ccc(OC)c(OC)c1`, the “activation” value was -1.3%. For `CCC(C(=O)OCCN(CC)CC)c1ccccc1` (stereo not given), the “activation” value was 0.229% [at 30.3 µM]. For `Nc1nc(-c2ccccc2)c(Br)c(=O)[nH]1`, the “activation” value was -3.34% [at 30.3 µM]. With `CCc1cc(Cl)c(OC)c(C(=O)NC[C@@H]2CCCN2CC)c1O` the “activation” value was -0.37% [at 30.3 µM]. For `CCN(CC)c1ccc2c(-c3ccc(S(=O)(=O)O)cc3S(=O)(=O)[O-])c3ccc(=[N+](CC)CC)cc-3oc2c1`, the “activation” value was -1.41%. In the case of `Nc1[nH]c(=O)ncc1F`, the “activation” value is reported as -1.97% [at 30.3 µM]. With `Cc1ccnc2ccccc12` the “activation” value was 3.13%. For `CNC(=O)c1cnn(-c2nc(N)c3ncn([C@@H]4O[C@H](CO)[C@@H](O)[C@H]4O)c3n2)c1`, the “activation” value was -0.0573% [at 30.3 µM]. For `Nc1cccc2c(=O)[nH][nH]c(=O)c12`, the “activation” value was -2.23%. With `ClCCl` the “activation” value was 0.523%. With `NCC1CCC(C(=O)Oc2ccc(CCC(=O)O)cc2)CC1` (stereo not given) the “activation” value was 0.186% [at 30.3 µM]. In the case of `CCOC(=N)CC(=O)OCC`, the “activation” value is reported as -0.2%. With `CNCCC(Oc1ccccc1OC)c1ccccc1` (stereo not given) the “activation” value was 1.29% [at 30.3 µM]. For `Nc1ccc(Cl)c([N+](=O)[O-])c1`, the “activation” value was -0.698%. With `CC(C)=CCC1C(=O)N(c2ccccc2)N(c2ccccc2)C1=O` the “activation” value was 0.141% [at 30.3 µM]. For `Cc1ccccc1N1C(=O)c2cc(S(N)(=O)=O)c(Cl)cc2NC1C` (stereo not given), the “activation” value was 0.618% [at 30.3 µM]. For `CC(=O)c1cnccn1`, the “activation” value was -4.82%. For `C/C=C/C(=O)Oc1c(CCCCCC(C)C)cc([N+](=O)[O-])cc1[N+](=O)[O-]`, the “activation” value was 7.14%.
